# Screening results (PubChem)
# Only some compounds are listed: those with a hit (about 6.5% of all), similar ones and a draw of the others.
# NADH enzymes – inhibitors of PK/LDH coupling enzymes, profiling panel, artefact control, biochemical, MLSMR library. coupled PK/LDH NADH assays, four targets. IC50, µM (series often up to 10 µM). 0.02% of 65,000 active. AID 774, 2007;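 active = single-dose screening hits from any of four coupled enzyme assays that gave an IC50 when retested across doses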;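 note: the DPM-DC format reads NADH fluorescence rather than 340 nm absorbance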
# Spn DPM-DC inh – S. pneumoniae DPM-DC inhibitors, primary screen, biochemical, PK/LDH-coupled NADH fluorescence; purified DPM-DC; calls only at 10 µM; 0.49% of 65,000 active;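 active = the 320 compounds with the highest percent inhibition in the single-dose primary screen, excluding strongly autofluorescent ones, cut at about 32% in these data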;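 note: kinetic rate of NADH fluorescence loss reporting ADP formed by the decarboxylase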
# Fluor 339 460 – intrinsic fluorescence of library compounds, ex339/em460 – biochemical, MLSMR library, data from DPM-DC assay, artefact control, profiling panel; compound autofluorescence, ex339/em460 nm, NADH buffer; active compounds read high; 1 = no-compound wells, NADH background; fluorescence fold increase at 10 µM; 5.5% of 65,000 active;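 active = at 10 µM, mean starting fluorescence two-fold or more over control wells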;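 note: signal is the first read of a kinetic run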
# PMK inhibit – S. pneumoniae PMK inhibitors, primary screen, biochemical, mevalonate pathway, pilot trial included | phosphomevalonate kinase (Streptococcus pneumoniae D39) | purified PMK, PK/LDH-coupled NADH absorbance 340 nm | inhibition, % at 10 µM | 0.49% of 65,000 active | AID 539, 2006;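 active = top-ranked compounds by inhibition in the single 10 µM screen, taking a fixed number of the strongest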
# Abs 340nm – compound light absorbance at 340 nm, profiling panel, artefact control, biochemical, MLSMR library, data from PS, PMK, MK assays. compound absorbance at 340 nm, fold over control. 65,000 tested, under 10 active. fold change at 10 µM;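 active = at 10 µM dose, initial 340 nm absorbance at least 2 fold that of control wells; inactive = change under 2 fold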;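 note: initial absorbance extrapolated from kinetic A340 decline of NADH oxidation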
# MK inhibit – S. pneumoniae MK inhibitors, primary screen, biochemical, PK/LDH-coupled NADH absorbance; mevalonate kinase [Streptococcus pneumoniae D39]; purified MK, PK/LDH-coupled NADH absorbance 340 nm; inhibition, % at 10 µM; 0.48% of 65,000 active; AID 555, 2006;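 active = ranked among the strongest by inhibition in the single 10 µM screen, a fixed top-ranked set picked for dose follow-up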
# Hits are given with their value; - = inactive; . = no result shown; + = active, no number.
SMILES,NADH enzymes,Spn DPM-DC inh,Fluor 339 460,PMK inhibit,Abs 340nm,MK inhibit
O=c1c2c3nc4ccccc4nc3n(/N=C/c3ccco3)c2ncn1CCC1=CCCCC1,-,-,-,-,-,-
COc1ccc(-c2cc3nc4c(c(N5CCC6(CC5)OCCO6)n3n2)CCCC4)cc1,-,-,2,-,-,-
CCN(c1c(C)n(C)n(-c2ccccc2)c1=O)S(C)(=O)=O,-,-,-,-,-,-
Fc1ccc2[nH]c3c(N4CCN(c5ccccc5)CC4)ncnc3c2c1,-,-,-,-,-,-
Cc1cnn(-c2ccc3nnc(-c4ccc(Br)cc4)n3n2)c1,-,-,-,-,-,-
COCCn1cc(C(=O)N2CCCC(C)C2)c2c3ccccc3n(C)c2c1=O (stereo not given),-,.,4.5,-,-,-
CN1CCN(c2cc3c(c4c2[nH]c2ccccc24)C(=O)CC(C)(C)C3)CC1,-,.,2.1,-,-,-
O=C(Cc1ccccc1)Nc1ccc(-c2nnc(-c3ccco3)o2)cc1,-,-,2.6,-,-,-
CC1CN(c2nc3ccccc3nc2C(C#N)C(=O)NCc2ccc3c(c2)OCO3)CC(C)O1 (stereo not given),-,-,-,-,-,-
CCCCc1c(O)n2c(nc3ccccc32)[nH]c1=O,-,-,-,-,-,-
CCOC(=O)c1[nH]c2ccc(OC)cc2c1NC(=O)CCN1CCC(C)CC1,-,.,2.5,-,-,-
COc1ccc(N2CCN(C(c3ccco3)c3sc4nc(C)nn4c3O)CC2)cc1 (stereo not given),-,-,-,27,-,-
Cc1cc(C)n2ncc(C(=O)NCc3cccnc3)c2n1,-,-,3.6,-,-,-
CN(C(=O)C1CCCO1)c1nnc(-c2ccncc2)s1 (stereo not given),-,.,2.6,-,-,-
CCN(CC)S(=O)(=O)c1cccc2cc(C(=O)O)c(O)cc12,-,-,2.1,-,-,-
CCn1c(N)c(C(=O)NCCCOC)sc1=S,-,-,-,-,-,-
CCOc1ccc(CCNC(=O)C2CCN(c3nn4c(=O)cc(C)nc4s3)CC2)cc1OCC,-,-,-,-,-,-
CN(C)S(=O)(=O)c1cccc(C(=O)C2=C3SC=C(c4ccccc4)N3CC2)c1,-,+,-,-,-,-
CCOc1ccc(C2c3c(oc4cc(C)c(C)cc4c3=O)C(=O)N2CCCN(C)C)cc1OC (stereo not given),-,-,-,28,-,-
O=C1NC(=O)C(CC(=O)N(c2ccccc2)C2(C(=O)NC3CCCC3)CCCCC2)N1 (stereo not given),-,+,-,-,-,-
COC(=O)c1ccccc1NS(=O)(=O)c1cn(C)c(=O)n(C)c1=O,-,-,-,-,-,-
c1cncc(C(c2nnnn2C2CCCC2)N2CCCC2)c1 (stereo not given),-,-,-,25,-,-
CC(=O)c1cccc(NC(=O)Nc2cccnc2)c1,-,+,-,-,-,-
C=CCn1c(-c2ccccc2)nc2nc3ccccc3nc21,-,.,2.1,-,-,-
Cc1cccn2c(=O)c3cc(C#N)c(=N)n(Cc4ccncc4)c3nc12,-,-,-,-,-,-
SMILES,NADH enzymes,Spn DPM-DC inh,Fluor 339 460,PMK inhibit,Abs 340nm,MK inhibit
O=S(=O)(NCCCN1CCN(c2ccccc2F)CC1)c1cccc2cccnc12,-,-,-,-,-,-
COc1cccc(CN(Cc2cccnc2)S(=O)(=O)c2ccc(-n3cnnn3)c(C)c2)c1OC,-,-,-,-,-,-
CCCCCCOC(=O)C(C#N)c1nc2ccccc2nc1N1CCCCC1 (stereo not given),-,-,-,-,-,-
CCOC(=O)c1sc2nc(CC(=O)OC)nc(NCC(=O)OC)c2c1C,-,.,3.7,-,-,-
COc1ccc(N2C(=O)c3ccccc3NC23CCCCC3)cc1,-,.,2.2,-,-,-
CCOC(=O)c1c(CC(C)C)csc1NC=O,-,+,-,-,-,-
CCc1ccccc1S(=O)(=O)Cc1ccc(C(=O)N2CCN(c3ccccn3)CC2)o1,-,-,-,-,-,-
CCC(Sc1nc(N)c(NC(=O)c2ccc(OC)c(OC)c2)c(=O)[nH]1)C(=O)OC (stereo not given),-,-,-,-,-,-
COc1ccc(OC)c2c(N3CC(C)OC(C)C3)cc(C(F)(F)F)nc12 (stereo not given),-,-,2.1,-,-,-
O=C(CSc1nc(-c2ccncc2)nn1CC(=O)N1CCCCC1)NC1CCCC1,-,-,-,-,-,-
COc1ccc(-c2csc(N(CC3CCCO3)C(=O)c3ccco3)n2)cc1 (stereo not given),-,-,2.7,-,-,-
